This is an account of results in PubChem BioAssay (EPA / NIEHS).

Molecules are shown by their SMILES. The source made the active and inactive calls. The calls were made as follows: active = hit-call score of the fitted dose curve at least 0.9, where 1 is the maximum; inactive = score below 0.9.

This assay is described as follows: ATG_NRF2_ARE_CIS: Attagene CIS-FACTORIAL HepG2 Assay for human Nuclear Factor Erythroid 2 Related Factor 2 (NFR2) response to Antioxidant Response Elements (ARE) (AID 2282992). The settings on record: HepG2 Attagene ARE/NRF2 reporter, transcription factor activity; actives raise or lower the signal. The procedure:
ATG_CIS is a cell-based, multiplexed-readout assay that uses HepG2, a human liver cell line, with measurements taken at 24 hours after chemical dosing in a 24-well plate.ATG_NRF2_ARE_CIS is one of 52 assay component(s) measured or calculated from the ATG_CIS assay. It is designed to make measurements of mRNA induction, a form of inducible reporter, as detected with fluorescence intensity signals by Reverse transcription polymerase chain reaction (RT-PCR) and Capillary electrophoresis technology.Data from the assay component ATG_NRF2_ARE_CIS was analyzed into 1 assay endpoint. This assay endpoint, ATG_NRF2_ARE_CIS, was analyzed with bidirectional fitting relative to DMSO as the negative control and baseline of activity. Using a type of inducible reporter, measures of mRNA for gain or loss-of-signal activity can be used to understand the reporter gene at the transcription factor-level as they relate to the gene NFE2L2. Furthermore, this assay endpoint can be referred to as a primary readout, because this assay has produced multiple assay endpoints where this one serves a reporter gene function. To generalize the intended target to other relatable targets, this assay endpoint is annotated to the dna binding intended target family, where the subfamily is basic leucine zipper.
Human liver HepG2 cells are transiently transfected with multiple reporter transcription units (MRTUs) in 6-well plates using FuGene 6 reagent (Roche; 3 ml FuGene/1 mg DNA). The MRTU constructs are regulated by a cis-regulating element (promoter). […] A major difference between the CIS and TRANS system is that in CIS activities of endogenous TFs are measured, whereas the TRANS assay evaluates changes in activities of exogenous, chimeric NR-Gal4 proteins. […] At the end of 24 hour incubation, total RNA was isolated using TriZol reagent (Invitrogen). The isolated RNA is then reverse-transcribed using oligo(dT) primer and Mo-MLV reverse transcriptase (Invitrogen) with DNAse I (Ambion) treatment for 30 min. The one-tenth of the produced cDNA was amplified by PCR using Taq DNA polymerase (Invitrogen) and two reporter sequence-specific primers. The PCR products were fluorescently labeled by primer extension with 6-arboxyfluorescein (6-FAM) 5'-labeled reporter sequence-specific primer (2 min at 95 C, 20 s at 68 C and 10 min at 72 C) and these products were digested with 5U of HpaI (New England Biolabs) for 2h at 37 C. The fragments were purified using Qiaquick PCR columns (Qiagen), analyzed on an ABI 3130xL genetic analyzer (Applied Biosystems) with peak positions identified by using a set of X-rhodamine (ROX)-labeled MapMarker1000 molecular weight standards (BioVentures). The raw capillary electrophoresis data was processed using Attagraph software (Attagene).
On to `Cc1cc(C(F)(C(F)(F)F)C(F)(F)F)ccc1NC(=O)c1cccc(I)c1C(=O)NC(C)(C)CS(C)(=O)=O`, for which the compound was called inactive.

As to `O=C(NC(=O)c1c(F)cccc1F)Nc1cc(Cl)c(F)c(Cl)c1F`, the compound was classed as inactive.

A word on the AC50: it is the concentration giving half of the maximal activity seen. For `c1ccc2c(c1)Oc1ccccc1O2`, the half-maximal activity concentration (AC50) was 35.4 µM (active).

Turning to `CCCCCCCCBr`, the outcome was inactive.

In the case of `CCOC(=O)C(SP(=S)(OC)OC)c1ccccc1` (stereo not given), the AC50 was 32 µM (active).

Consider `Cc1ccc2nc3sc(=O)sc3nc2c1`, for which the half-maximal activity concentration (AC50) was 4.06 µM (active).

Regarding `CCN(CC)C(=O)C(Cl)=C(C)OP(=O)(OC)OC`, the concentration at half-maximal activity (AC50) is 38.6 µM (active).

Regarding `BrCC(Br)c1ccccc1` (stereo not given), the outcome was inactive.

`COc1ccc([N+](=O)[O-])cc1O`: the compound was classed as inactive.

In the case of `O=C(NC(=O)c1c(F)cccc1F)Nc1cc(Cl)c(OC(F)(F)C(F)C(F)(F)F)cc1Cl` (stereo not given), the AC50 was 73 µM (active).

For `O=C(CCl)NCO`, the AC50 was 65.2 µM (active).

Take `OC(Cc1ccccc1Cl)(Cn1cncn1)C1(Cl)CC1` (stereo not given): the compound was called inactive.

Turning to `COC(=O)Nc1cccc(OC(=O)Nc2cccc(C)c2)c1`, the call was inactive.

On to `C=CCN=C=S`, for which the call was inactive.

As to `OC(Cc1ccccc1Cl)(Cn1[nH]cnc1=S)C1(Cl)CC1` (stereo not given), the AC50 was 12.1 µM (active).

Turning to `CC(C=O)Cc1ccc2c(c1)OCO2` (stereo not given), the compound was called inactive.

Regarding `CC(C)(c1ccccc1)c1cc(-n2nc3ccccc3n2)c(O)c(C(C)(C)c2ccccc2)c1`, the compound was classed as inactive.

With `Oc1cccc(-c2ccccc2)c1`, the AC50 was 100 µM (active).

In the case of `c1cc[c]([Sb]([c]2ccccc2)[c]2ccccc2)cc1`, the concentration at half-maximal activity (AC50) was 70.3 µM (active).

In the case of `CCCCCCCCCCCCN(C)C`, the AC50 is 46.9 µM (active).

On to `C[C@@H]1O[C@@H](O[C@H]2C[C@@H](O)[C@]3(CO)[C@H]4[C@H](O)C[C@]5(C)[C@@H](C6=CC(=O)OC6)CC[C@]5(O)[C@@H]4CC[C@]3(O)C2)[C@H](O)[C@H](O)[C@H]1O`, for which the AC50 was 19.5 µM (active).

In the case of `O=S(=O)(F)C(F)(F)C(F)(F)C(F)(F)C(F)(F)F`, the call was inactive.

`CC1(C)[C@H](C(=O)O[C@H](C#N)c2cccc(Oc3ccccc3)c2)[C@@H]1/C=C(\Cl)C(F)(F)F`: the compound was classed as inactive.

As to `CCCCCCCCCCCCOS(=O)(=O)O`, the compound was classed as inactive.

Regarding `O=C(Cl)OCCOCCOC(=O)Cl`, the compound was classed as inactive.

For `C[As+](C)(C)CC(=O)[O-]`, the result was inactive.

In the case of `OCCN(CCO)CCO`, the result was inactive.

Turning to `C=CC(F)(C(F)(F)F)C(F)(F)C(F)(F)F` (stereo not given), the outcome was inactive.

Turning to `C=CC(=O)[O][Sn]([CH2]CCC)([CH2]CCC)[CH2]CCC`, the half-maximal activity concentration (AC50) was 0.111 µM (active).

With `CN(N=O)c1ccc([N+](=O)[O-])cc1`, the AC50 is 32.3 µM (active).

Consider `CC(C)(COCC1CO1)COCC1CO1` (stereo not given), for which the half-maximal activity concentration (AC50) is 49.8 µM (active).

Consider `C[C@]12CC[C@@H](O)C[C@@H]1CC[C@@H]1[C@@H]2CC[C@]2(C)C(=O)CC[C@@H]12`, for which the outcome was inactive.

For the compound `CCOP(=O)(OCC)OC(=CCl)c1ccc(Cl)cc1Cl`, the AC50 is 7.84 µM (active).

As for `O=[N+]([O-])c1ccc(Cl)c([N+](=O)[O-])c1`, the call was inactive.

Consider `Cc1cc(Cl)ccc1OCCCC(=O)O`, for which the compound was called inactive.

On to `CCCCCCCCCCBr`, for which the AC50 is 68.6 µM (active).

Take `CN(N=O)C(N)=O`: the call was inactive.

On to `Nc1nc(N)nc(Cl)n1`, for which the outcome was inactive.

With `O=[N+]([O-])c1cccc2ccccc12`, the AC50 was 23.7 µM (active).

As for `CC(C)(C)c1cc([N+](=O)[O-])cc(C(C)(C)C)c1O`, the AC50 is 2.48 µM (active).
